From PubChem BioAssay (NCI)
The panel holds about 79,000 compounds, 15% with a hit somewhere; the sample as a whole holds those more often. Unmarked numbers belong to inactive results. The source made the active and inactive calls. Cut-off read from the data, not from the text of the source: active = growth inhibition above about 70%; inactive = the rest.

Key:
[1] = NCI Yeast Anticancer Drug Screen. Data for the rad50 strain (AID 155);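 note: 0% = growth of vehicle-only cultures of the same strain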; conditions: S. cerevisiae rad50 strain growth inhibition; at 50.0 µM; stronger effect = higher value
Outline: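 Growth of the mutant yeast was measured after compound exposure and referenced to vehicle-treated cultures.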

[2] = NCI Yeast Anticancer Drug Screen. Data for the mec2-1 strain (AID 157); conditions: S. cerevisiae mec2-1 strain, at 50.0 µM, stronger effect = higher value
Outline: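 Compounds were applied to mec2-1 yeast cells. Their growth was then compared with that of vehicle-treated cultures to give growth inhibition.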

[3] = NCI Yeast Anticancer Drug Screen. Data for the sgs1 mgt1 strain (AID 161);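 note: 0% = growth of cultures given vehicle only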; conditions: S. cerevisiae sgs1 mgt1 strain, at 50.0 µM, stronger effect = higher value
Outline: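 Yeast cells carrying a defined DNA-repair defect were exposed to test compounds. Growth inhibition was measured relative to vehicle-treated controls.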

[4] = NCI Yeast Anticancer Drug Screen. Data for the cln2 rad14 strain (AID 165);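 note: 0% = growth equal to vehicle treated cultures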; conditions: S. cerevisiae cln2 rad14 strain, at 50.0 µM, stronger effect = higher value
Outline: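 Strain: cln2 rad14 yeast, altered in cell cycle control and DNA damage repair. Read-out: growth inhibition vs vehicle.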

[5] = NCI Yeast Anticancer Drug Screen. Data for the bub3 strain (AID 167); conditions: S. cerevisiae bub3 mutant strain, at 50.0 µM, stronger effect = higher value
Outline: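 Whole-cell yeast assay. The mutant strain was incubated with compounds, and growth inhibition was determined by comparison with vehicle-treated cells.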

[6] = NCI Yeast Anticancer Drug Screen. Data for the mlh1 rad18 strain (AID 175); conditions: S. cerevisiae mlh1 rad18 strain growth inhibition; at 50.0 µM; stronger effect = higher value
Outline: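 A repair-deficient yeast strain is exposed to test compound, and growth is scored relative to vehicle-treated controls.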

SMILES | growth inhibition [1] | growth inhibition [2] | growth inhibition [3] | growth inhibition [4] | growth inhibition [5] | growth inhibition [6]
CCC(C#N)(c1ccccc1)N(CCc1ccccc1)C(=O)c1ccccc1 (centres undefined) | -5.8% | -0.5% | -12.9% | -20.9% | -13.2% | -22.1%
NC(CC1C=CCCC1)C(=O)O (centres undefined) | -26.4% | -16.1% | 1.85% | -52.3% | 7.1% | -4.3%
CCC(C#N)NC(=O)NC(C#N)CC (centres undefined) | 0.75% | 14.6% | -9.7% | -1.6% | -16.9% | -42.1%
CCCCC[CH2][Sn]([CH2]CCCCC)([CH2]CCCCC)[NH]S(=O)(=O)c1ccc(C)cc1 | 99.3% (active) | 99.6% (active) | 99.5% (active) | 99% (active) | 99.2% (active) | 99.3% (active)
Cc1ccc(N=Nc2ccc(O)c(CN(C)C)c2)cc1C | -26.4% | -29.5% | 48.5% | -11% | 49% | 36.2%
CC(=O)N1C(=O)NC(=O)C1(C)c1cccs1 (centres undefined) | 23.2% | -8.9% | 2.9% | -75.1% | 2% | 1.2%
O=C(CI)Nc1ccc(Cl)c(Cl)c1 | 99.7% (active) | 99.3% (active) | 99.8% (active) | 99.6% (active) | 99.8% (active) | 99.7% (active)
CCCC(O)c1ccccc1C (centres undefined) | 17.6% | 13.9% | 1.4% | -17.2% | 4.6% | 12.1%
COC1CC(NC(=O)c2ccccc2)C(O)C(C)O1 (centres undefined) | 8.65% | 18.3% | 11.6% | 10.6% | 0.8% | 8.5%
CC(C)C1=CC2=CCC3C(C)(COC(=O)CSC(C)(C)C)CCCC3(C)C2CC1 (centres undefined) | 14.2% | -2.25% | 31.6% | 18.6% | -1.9% | 20.2%
O=Ic1ccccc1 | 16.6% | 0.2% | 1.5% | 10.9% | -0.3% | -8.8%
COc1ccc2nc(-c3ccccc3)cc(N=[N+]=[N-])c2c1 | 1.9% | -0.85% | -12.7% | -5.35% | -23.1% | -12%
COc1cc(CCl)cc(OC)c1OC | -13.7% | -12% | -7.7% | -21.9% | -7.65% | -11.8%
O=S(=O)(Cc1ccccc1)/C(=C\c1ccccc1)c1ccccc1 | -6.65% | 11.4% | 2.4% | 0.1% | 6.6% | 5.5%
Cc1cc(NS(=O)(=O)c2ccc(NC(NC(=O)C(C(F)(F)F)C(F)(F)F)(C(F)(F)F)C(F)(F)F)cc2)no1 | 1.4% | -18.1% | -24.9% | -8.4% | 10.6% | 0.55%
c1ccc(C(C2=Nc3cccc4cccc(c34)N2)c2ccccc2)cc1 | -36.6% | -18.4% | -50.7% | 11.1% | -9.75% | -22.8%
COc1cc(C2N3CCCN2CC3)cc(OC)c1OC (centres undefined) | -3.75% | 0.35% | -21.6% | -3.5% | -7.75% | -2.55%
Cc1ccc2nc(N(C)C)nc-2c2[nH]c(=O)[nH]c12 | -28.9% | -31.6% | -12.2% | 3.9% | -28.9% | -19.3%
Cc1cc2nc(N3CCOCC3)n(C3OC(CO)C(O)C3O)c2cc1C (centres undefined) | -6.6% | 5.75% | 23.2% | 1.55% | -8.95% | 3.95%
CC(=O)Oc1ccc2c(c1)oc1c3ccc(OC(C)=O)cc3n(C)c(=O)c21 | -20.1% | -44.8% | -16% | -4.3% | -7.95% | -23.4%

SMILES | growth inhibition [1] | growth inhibition [2] | growth inhibition [3] | growth inhibition [4] | growth inhibition [5] | growth inhibition [6]
O=c1c2c([nH]c(=S)n1-c1ccccc1)NCCC2 | -13.8% | -1.25% | -11.6% | 3.3% | 9.55% | 0.4%
CC(/C=N/Nc1ccccc1)=N\N=c1/scc(-c2ccc(Cl)cc2)n1-c1ccc(Cl)cc1 | 22.4% | 4.65% | 13.9% | -0.2% | 11.1% | 27.9%
Cc1ncc(CO)c(Nc2ccccc2Cl)n1 | 2.5% | -2.4% | -6.25% | -16.4% | -11.7% | 14.4%
Cc1nc(-c2ccc([N+](=O)[O-])cc2)cn2c1nc1ccccc12 | -26.9% | -33% | -34.1% | -67.6% | -4.25% | -17.8%
O=S(=O)(O)Cc1ccccc1 | -29.9% | -21.9% | -19.1% | -24.4% | 2.45% | 2.35%
NS(=O)(=O)c1ccc(NC(=O)/C=C\C(=O)O)cc1 | -15.6% | -27.2% | 17.1% | -1.4% | -4.2% | -9.6%
CC1OCC2CC3(O1)OC3C(COCC1OC3COC(C)OC4(C3)OC14)O2 (centres undefined) | -7.05% | -25.3% | -3.45% | -44.5% | -3.15% | -14.9%
CSC1=NC=C(C#N)C2=NC(c3c(F)cccc3Cl)NN12 (centres undefined) | 30.3% | 7.65% | 35.3% | 26.2% | 24.6% | 26.8%
CSc1nc(SC)c(Cl)c(C(Cl)Cl)n1 | 32.2% | 59.2% | 68.8% | 7.3% | 74.8% (active) | 75% (active)
COC(=O)c1ccccc1N=Cc1ccc(N(CCC#N)S(=O)(=O)c2ccccc2)cc1 | -2.05% | 13.3% | -6.15% | 18.2% | 20.3% | 15.9%
CC(=O)C1C(=O)C(=O)N(c2ccccc2C(C)C)C1=O (centres undefined) | 19% | 6.55% | 11.9% | 21.4% | 11.9% | 29.5%
COc1ccccc1NC(=O)C(=O)C1C(=O)Nc2ccccc2S1=O (centres undefined) | -14.3% | -21.1% | -44.6% | 2.45% | -41% | -45.5%
Nc1cc(=S)nc(N)[nH]1 | 20.2% | -6.75% | 22.4% | 9.55% | 20.6% | 28.9%
C/C(=N/N(C)C)c1ccc(C)cc1 | 20.3% | -5.75% | 3.25% | -26.9% | 0.6% | 12.5%
COC(=O)/C(=C\Nc1cccc(C)n1)S(=O)(=O)c1ccc(C)cc1 | -33.9% | -1.55% | 18.5% | -21.5% | 7.3% | 12.8%
O=CNCCc1ccc2c(c1)[nH]c1ccccc12 | 8.45% | 16.1% | 12.9% | -11.3% | -13.2% | 20.6%
COc1ccccc1NC(=O)Nc1ccccc1 | 1.9% | -4.3% | 3.7% | -23.5% | -4.65% | 0.3%
COc1ccccc1C(c1ccccc1OC)c1ccccc1C(=O)O | 14.5% | -3.35% | 5.75% | 15% | 6.05% | 26.9%
CC(C)CCCC(C)C1CCC2C3CCC4Cc5c(c6ccccc6n5C)CC4(C)C3CCC12C (centres undefined) | -13.2% | 35% | -5.75% | -27.8% | -8.95% | 21.9%
